These results are taken from PubChem BioAssay AID1626 (SRMLSC, 2009).

Hit rate of the full screen: of about 220,000 compounds, about 2,000 (0.91%) were called active. Roughly 2% stayed inconclusive and do not appear here. Rule as the data show it: inconclusive = inhibition above about 80% without an active follow-up result; inactive = below that; test concentration not stated here. A selection follows. Results with a measured potency or affinity are listed apart.

This test is described as follows: M. tuberculosis H37Rv growth inhibitors, H37Rv strain (AID 1626).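 Also: bacteria incubated seven days before Alamar blue readout; 0% = bacteria only wells and 100% = bacteria with antibiotic wells.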 To be noted: stronger effect = higher value, concentration not given here.
With `COCCn1c(SCC(=O)N2CC(=O)Nc3ccccc32)nc2ccccc2c1=O`, the inhibition (commonly the change of the read-out against control, counted positive when it falls) is 14.5% (inactive).

Take `CCc1ccc(-c2cc(C(F)(F)F)n3nc(C(=O)Nc4c(C)nn(Cc5ccccc5Cl)c4C)cc3n2)s1`: the inhibition is -4.86% (inactive).

`CCc1ccc(-c2cc(C(F)(F)F)n3nc(C(=O)Nc4c(C)nn(Cc5ccccc5C)c4C)cc3n2)s1`: the inhibition is 2.87% (inactive).

In the case of `O=S(=O)(Nc1ccc(C(F)(F)F)cc1)c1cnc[nH]1`, the inhibition is -0.2% (inactive).

Consider `CCOC(=O)C(C(=O)OCC)N(C#N)c1nc(C)cc(C)n1`, for which the inhibition was -14% (inactive).

With `CCOC(=O)CNC(=O)CSc1nnc(-c2cccc(C)c2)n1-c1ccc(OC)cc1`, the inhibition is 3.71% (inactive).

For `Cc1cccc(-c2nsc(SCC(=O)c3ccc(Cl)cc3)n2)c1`, the inhibition is 94% (inactive).

In the case of `Cc1cccc(-c2nsc(SCC(=O)Nc3nccs3)n2)c1`, the inhibition is 10.4% (inactive).

In the case of `CCOC(=O)CSc1nc(-c2ccccc2)nc2ccccc12`, the inhibition is -6.27% (inactive).

With `CCOC(=O)CNC(=O)CSc1nnc(-c2ccccc2)c(-c2ccccc2)n1`, the inhibition is -8.15% (inactive).

In the case of `CCOC(=O)CNC(=O)CSc1nnc(SCC(=O)NCC(=O)OCC)s1`, the inhibition is -11.7% (inactive).

`CCOC(=O)N1CCN(Cc2nc(-c3cccc(C)c3)no2)CC1`: the inhibition is -1.51% (inactive).

Consider `CCOC(=O)CSc1nc(-c2ccc(OC)cc2)ns1`, for which the inhibition was 57.1% (inactive).

With `COc1ccc(C2=NOC(C(=O)N3CCN(c4ccccc4OC)CC3)C2)cc1` (configuration not stated), the inhibition was 10.3% (inactive).

Regarding `COc1ccc(NC(=O)COC(=O)Cc2ccc(Br)cc2)cc1`, the inhibition was 15.8% (inactive).

In the case of `Cn1c2ccccc2c(=O)c2c(=O)n(Cc3ccco3)c(-c3ccc(C(C)(C)C)cc3)nc21`, the inhibition is 50.6% (inactive).

`Cc1c(F)cccc1NC(=O)CCC(=O)O`: the inhibition was 0.24% (inactive).

Take `O=C(c1cnc2sccn2c1=O)N1CCCc2ccccc21`: the inhibition was 0.62% (inactive).

`CNC(=O)CSCCn1c(SCC(=O)NC)nc2ccccc2c1=O`: the inhibition is -1.73% (inactive).

Take `CC(=O)c1cccc(NC(=O)C(C)OC(=O)CNC(=O)c2ccc(C)s2)c1` (configuration not stated): the inhibition was -1.06% (inactive).

In the case of `O=C(O)c1ccc(CSc2ncn[nH]2)cc1`, the inhibition is -5.36% (inactive).

Take `Clc1ccc(CSc2ncn[nH]2)cc1`: the inhibition is 74.3% (inactive).

Regarding `Cc1ccc(C)c(N(C)S(=O)(=O)c2cccc3nsnc23)c1`, the inhibition was -5.61% (inactive).

On to `COc1cccc(NC(=S)N(Cc2ccccn2)Cc2ccccc2Cl)c1`, for which the inhibition is 8.54% (inactive).

Regarding `CCn1c(=O)cc(NC2=NCC(C)CN2c2cccc(Cl)c2)n(C)c1=O` (configuration not stated), the inhibition was -2.51% (inactive).

Consider `Cc1ccc(OCC(=O)Nc2ccccc2F)cc1C`, for which the inhibition is 2.33% (inactive).

As to `CCCCc1ccc(NC(=O)COc2ccc(C(=O)Nc3ccccc3C)cc2)cc1`, the inhibition was 73.6% (inactive).
